Experimental findings from PubChem BioAssay (NCATS) are described below.

Structures are written as SMILES. Results filed as inconclusive are left out. Active and inactive are the calls of the source. The call rests on the fitted dose curve; in most records, active means well fitted inhibition curve with a large enough effect; inconclusive means small, poorly fitted or top-dose-only effect; inactive means no such curve, though single readings can be large or run the other way. Numbered stars: 1 amine (or outer) side, 2 acyl side, 3 side chain; on linkers, the order of the positions; unused ones are H or OH. Square brackets hold non-standard residues; d marks the D form. Peptide text beside a SMILES is read from it. * marks the point of attachment. X10 = O=C(C(CC(O)CO)O[*:1])[*:2]; AMC = Cc1cc(=O)oc2cc(N*)ccc12; NMeV = CN[CH](C(=O)O)C(C)C; Cbz = O=C(OCc1ccccc1)*; NMeA = CN[CH](C)C(=O)O; βAla = NCCC(=O)O

For the assay, the target named is Retinaldehyde dehydrogenase 3 (Homo sapiens) (UniProt P47895). The assay can be described thus: qHTS for Inhibitors of the Aldehyde Dehydrogenase Family (ALDH1A3) Primary screen (AID 2061315).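 Further: plate controls were DMSO vehicle for no effect and reference inhibitor for full effect.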 The conditions noted are these: ALDH inhibition qHTS; series mostly up to 56 µM; activity change, negative = inhibition: at the top concentration. Background: qHTS replaces the single test concentration by a dilution series.
For `COc1cc(/C=C2\CC[C@H]3COC[C@@H](c4cc(F)c(F)c(F)c4)N3C2=O)ccc1-n1cnc(C)c1`, the “activity change, negative = inhibition” value was 0.466% (inactive).

For the compound `C=C1CCC[C@]2(C)CC/C(=C(/CO)C(=O)OC)C[C@@H]12`, the “activity change, negative = inhibition” value was -10.6% (inactive).

On to `CC(=O)C=C=C1C(C)(C)CC(O)CC1(C)O[C@@H]1O[C@H](CO[C@H]2OC[C@](O)(CO)[C@H]2O)[C@@H](O)[C@H](O)[C@H]1O` (stereo not given in full), for which the “activity change, negative = inhibition” value was -16% [at 28 µM] (inactive).

In the case of `CC(O)C/C=C/C=C/C(=O)OC1C=C2COC(=O)C2(O)C2(C)CCCC(C)(C)C12` (stereo not given), the “activity change, negative = inhibition” value is 2.47% (inactive).

Consider `COC(=O)C[C@H]1[C@]2(C)C3=C(C)[C@H](c4ccoc4)C[C@H]3O[C@@H]2[C@H](O)C2[C@](C)(C(=O)OC)C=CC(=O)[C@@]21C` (stereo not given in full), for which the “activity change, negative = inhibition” value was -16.4% [at 28 µM] (inactive).

Take `C[C@@H]1O[C@@H](O[C@H]2[C@@H]3C=CO[C@@H](O[C@@H]4O[C@H](CO)[C@@H](O)[C@H](O)[C@H]4O)[C@@H]3[C@@]3(CO)O[C@@H]23)[C@H](O)[C@H](O)[C@H]1OC(=O)/C=C/c1ccc(O)cc1`: the “activity change, negative = inhibition” value was -9.18% [at 16.9 µM] (inactive).

`COc1cc(-c2cccc(O)c2)cc2c1OCO2`: the “activity change, negative = inhibition” value was 0.922% (inactive).

For `C/C=C(\C)C(=O)O[C@H]1[C@@H](O[C@]2(COC(=O)CC(C)C)O[C@H](COC(=O)C(C)CC)[C@@H](OC(C)=O)[C@@H]2O)O[C@H](COC(C)=O)[C@@H](O)[C@@H]1O` (stereo not given in full), the “activity change, negative = inhibition” value was 5.73% [at 16.9 µM] (inactive).

On to `C/C(=N\O)c1ccc(OCC(=O)N2CCCCC2)cc1`, for which the “activity change, negative = inhibition” value was -25.5% (inactive).

Take `C=C1CCC2C(C(C)(C)O)CCC2(C)CC(O)C(=C)CCC1O` (stereo not given): the “activity change, negative = inhibition” value was 3.69% (inactive).

Take `CC(C)COc1ccc(CNC(=O)N(Cc2ccc(F)cc2)C2CCN(C)CC2)cc1`: the “activity change, negative = inhibition” value is -8.12% (inactive).

On to `C=CC(C)(C)C12C=C(OC)C(=O)N3C(C(C)C)C(=O)NC31N(OC)c1ccccc12` (stereo not given), for which the “activity change, negative = inhibition” value was 14.1% [at 28 µM] (inactive).

Regarding `Cc1cc2c(cc1N1C(=O)c3cccc4c(CCCO)ccc(c34)C1=O)n(C)c(=O)n2C`, the “activity change, negative = inhibition” value was -3.89% [at 16.9 µM] (inactive).

For `CC1(C)CC[C@]2(C(=O)O[C@@H]3O[C@H](CO)[C@@H](O)[C@H](O)[C@H]3O)CC[C@]3(C)C(=CCC4[C@@]5(C)C[C@@H](O)[C@H](O)C(CO)(CO)C5CC[C@]43C)C2[C@@H]1O` (stereo not given in full), the “activity change, negative = inhibition” value was 9.32% [at 16.9 µM] (inactive).

For the compound `NC(N)=NC(=O)c1cnn(-c2cccc3ncccc23)c1C1CC1`, the “activity change, negative = inhibition” value is -6.03% (inactive).

With `C[C@@H]1O[C@@H](O[C@H]2[C@H](O[C@H]3[C@H](O[C@H]4CC[C@@]5(C)C(CC[C@]6(C)C5CC=C5[C@@H]7CC(C)(C)C[C@@H](O)[C@]7(C)CC[C@]56C)C4(C)C)O[C@H](C(=O)O)[C@@H](O)[C@@H]3O)O[C@H](C(=O)O)[C@H](O)[C@@H]2O)[C@H](O)[C@H](O)[C@H]1O` (stereo not given in full), the “activity change, negative = inhibition” value was -8.56% [at 16.9 µM] (inactive).

In the case of `COc1cc(/C=C/C(=O)O[C@@H]2O[C@H](CO)[C@@H](O)[C@H](O)[C@H]2O)ccc1O`, the “activity change, negative = inhibition” value is -17% (inactive).

In the case of `C[C@@H]1C(=O)O[C@H]2CC34[C@H]5C[C@@H](C(C)(C)C)C36[C@@H](OC(=O)[C@@H]6O)O[C@@]4(C(=O)O5)[C@]21O` (stereo not given in full), the “activity change, negative = inhibition” value was -9.42% [at 28 µM] (inactive).

For `Nc1ncnc2c1nc(Cl)n2C1OC2COP(=O)(O)OC2C1O` (stereo not given), the “activity change, negative = inhibition” value is -14.3% (inactive).

As for `Cc1cc(=O)oc2cc(NC(=O)[C@H](CCC(=O)O)NC(=O)[C@H](CC(C)C)NC(=O)[C@H](CC(C)C)NC(=O)OCc3ccccc3)ccc12` (Cbz-Leu-Leu-Glu-{AMC}), the “activity change, negative = inhibition” value is 7.83% (inactive).

In the case of `CCCCc1nc(C)c(CC(=S)N(C)C)c(=O)n1Cc1ccc(-c2ccccc2-c2nn[nH]n2)cc1`, the “activity change, negative = inhibition” value was 1.68% (inactive).

In the case of `C[C@]12CC/C(=N\OCC(=O)O)C=C1CC[C@@H]1[C@@H]2[C@@H](O)C[C@@]2(C)[C@H]1CC[C@]2(O)C(=O)CO`, the “activity change, negative = inhibition” value was -3.04% (inactive).

As to `Cn1nnc(-c2ccc(-c3ccc(N4C[C@H](CO)OC4=O)cc3F)cn2)n1`, the “activity change, negative = inhibition” value was -10.5% (inactive).

Consider `C/C1=C/CCC2=CC(OC2=O)C(C)(C)/C=C/C1=O` (stereo not given), for which the “activity change, negative = inhibition” value was -0.844% (inactive).

For the compound `C[C@@H]1O[C@@H](O[C@H]2[C@H](OC(=O)[C@]34CCC(C)(C)C[C@H]3C3=CCC5[C@@]6(C)CC[C@H](O[C@@H]7O[C@H](C(=O)O)[C@@H](O)[C@H](O)[C@H]7O[C@@H]7O[C@H](CO)[C@H](O)[C@H](O)[C@H]7O)[C@@](C)(C=O)C6CC[C@@]5(C)[C@]3(C)C[C@H]4O)O[C@H](C)[C@H](O[C@@H]3O[C@H](C)[C@H](O)[C@H](O)[C@H]3O)[C@@H]2O)[C@H](O)[C@H](O)[C@H]1O[C@@H]1OC[C@@H](O)[C@H](O[C@@H]2O[C@H](CO)[C@@H](O)[C@H](O)[C@H]2O)[C@H]1O` (stereo not given in full), the activity change, negative = inhibition was -11.5% [at 11.2 µM] (inactive).

Regarding `C=CC1(C)CC(O)C(C(=C)C(=O)OC)C(O)C1C(=C)CO` (stereo not given), the “activity change, negative = inhibition” value was 15.2% (inactive).

`COc1c2c(c(C)c3c1C(=O)OC3)OC1(C)CC(O)C34OC(OC)(CC(OC(C)=O)C3(C)C1C2)OC4(C)C` (stereo not given): the “activity change, negative = inhibition” value is 13.3% [at 28 µM] (inactive).

As to `O=C1COC2(CCN(S(=O)(=O)c3ccc(-c4ccc5cccnc5c4)cc3)CC2)CN1C1CC1`, the “activity change, negative = inhibition” value is 5.1% (inactive).

`N#Cc1cccc(C(=O)Nc2cc(-c3ccccc3)nn2-c2ccccc2)c1`: the “activity change, negative = inhibition” value was 7.48% (inactive).

`CC[C@H](C)/C=C(C)/C=C/C1=CC2=CC(=O)[C@]3(C)OC(=O)[C@@H](C(C)=O)[C@@H]3C2=CO1`: the “activity change, negative = inhibition” value is 7.44% (inactive).

Consider `CC(=O)OC[C@]12[C@H](OC(C)=O)[C@H](OC(=O)c3ccccc3)[C@@H]3[C@@H](OC(C)=O)[C@]1(OC3(C)C)[C@H](C)C[C@H](OC(=O)c1ccccc1)[C@@H]2OC(=O)c1ccccc1`, for which the “activity change, negative = inhibition” value was 9.22% [at 16.9 µM] (inactive).

For the compound `C[C@]12C[C@@H](O)[C@@H]3C[C@@]1(O[C@@H]1O[C@H](CO)[C@@H](O)[C@H](O)[C@H]1O)[C@]3(COC(=O)c1ccccc1)C(=O)O2`, the “activity change, negative = inhibition” value is 18.7% [at 28 µM] (inactive).

For the compound `NC[C@H]1CCC[C@@H](CNC(=O)[C@@H](Cc2c[nH]c3ccccc23)NC(=O)N2CCC3(C=Cc4ccccc43)CC2)C1`, the “activity change, negative = inhibition” value is 26.8% (inactive).

As to `CCC(C)C1NC(=O)C2CCCN2C(=O)C(CC(O)CO)OC(=O)CCNC(=O)C(C)N(C)C(=O)C(C(C)C)N(C)C1=O` (stereo not given) (cyclo([X10]PI[NMeV][NMeA][βAla]); configuration not given here), the “activity change, negative = inhibition” value is 18.9% [at 16.9 µM] (inactive).

As to `CC1(C)CCCC2(C)C3=C(C(=O)OC3O)C(O)CC12` (stereo not given), the “activity change, negative = inhibition” value was -10.8% (inactive).

Turning to `C=C(C(=O)O)C1CCC2(C)CCC(O)C(C)(O)C2C1` (stereo not given), the “activity change, negative = inhibition” value was 8.9% (inactive).

As to `C=C1[C@H]2CCC3[C@]4(C)CCC[C@@](C)(C(=O)O)C4CC[C@]3(C2)[C@H]1OC(C)=O` (stereo not given in full), the “activity change, negative = inhibition” value was 2.75% (inactive).

On to `C=C(C)C1Cc2cc(C(=O)OC3OC(CO)C(O)C(O)C3O)ccc2O1` (stereo not given), for which the “activity change, negative = inhibition” value is -18.9% (inactive).

For `COc1cccc(NC[C@@H](O)Cn2c3ccc(Br)cc3c3cc(Br)ccc32)c1`, the “activity change, negative = inhibition” value was -12.3% (inactive).

Turning to `C=C1[C@H](OC(C)=O)[C@H]2[C@@H](OC(C)=O)[C@](C)(OC(C)=O)C[C@]2(OC(C)=O)C(=O)[C@H](C)/C=C/C(C)(C)C(=O)[C@H](OC(=O)C(C)CC)[C@H]1OC(C)=O` (stereo not given in full), the “activity change, negative = inhibition” value was 1.07% [at 16.9 µM] (inactive).
